The whole screen tested about 5,500 compounds, of which about 2,000 (36%) were called active. Another 18% or so got no clear call; they are omitted. Rule as the data show it: active = normalized growth mostly below about 0.91 (no sharp cut-off); inconclusive = no clear call, values can overlap the other calls; inactive = mostly above about 0.92. This is one part of the list.
Assay: chemical genetic growth profiling, strain panel (AID 1159580);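 also: tested at 20 µM; growth read once vehicle control cultures reached saturation at 30 °C; 1 = growth at the plate median or of vehicle wells; lower values mean less growth of the strain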
Details: S. cerevisiae deletion strains, growth OD

Measured: normalized growth

CC(=O)CC(=O)CCC(=O)O
inactive: locus YAL021C, strain ccr4, hits give low values 0.991 | locus YAL026C, strain drs2, hits give low values 1.05 | locus YAL030W, strain snc1, hits give low values 1.02 | locus YBL061C, strain skt5, hits give low values 1.03 | locus YBR009C, strain hhf1, hits give low values 1.03 | locus YBR023C, strain chs3, hits give low values 1.03 | locus YBR171W, strain sec66, hits give low values 1.04 | locus YBR231C, strain swc5, hits give low values 1.03 | locus YBR279W, strain paf1, hits give low values 1.02 | locus YCL011C, strain gbp2, hits give low values 1.02 | locus YCL016C, strain dcc1, hits give low values 1.02 | locus YCL061C, strain MRC1, hits give low values 1.02 | locus YCL069W, strain vba3, hits give low values 1.02 | locus YCR088W, strain abp1, hits give low values 1.02 | locus YDL005C, strain med2, hits give low values 1.03 | locus YDL040C, strain nat1, hits give low values 1.02 | locus YDR001C, strain nth1, hits give low values 1.01 | locus YDR069C, strain doa4, hits give low values 1.03 | locus YDR137W, strain rgp1, hits give low values 1.01 | locus YDR159W, strain sac3, hits give low values 1 | locus YDR195W, strain ref2 0.989 | locus YDR297W, strain sur2, hits give low values 1.01 | locus YDR334W, strain swr1, hits give low values 1.03 | locus YDR335W, strain msn5, hits give low values 1.02 | locus YDR392W, strain spt3, hits give low values 0.95 | locus YEL003W, strain gim4, hits give low values 1.02 | locus YEL037C, strain rad23, hits give low values 1.02 | locus YEL061C, strain CIN8 (second series), hits give low values 1.02 | locus YER015W, strain faa2, hits give low values 1.02 | locus YER016W, strain bim1, hits give low values 1.04 | locus YER111C, strain swi4, hits give low values 1.03 | locus YER155C, strain BEM2 (second series), hits give low values 1.05 | locus YFR010W, strain ubp6, hits give low values 1.03 | locus YGL167C, strain pmr1, hits give low values 1.02 | locus YGL173C, strain kem1, hits give low values 1.03 | locus YGL227W, strain vid30, hits give low values 1.01 | locus YGL240W, strain doc1, hits give low values 1.04 | locus YGL253W, strain hxk2, hits give low values 1.05 | locus YHR013C, strain ard1, hits give low values 1.04 | locus YHR027C, strain rpn1, hits give low values 1.03 | locus YHR030C, strain SLT2, hits give low values 0.982 | locus YHR079C, strain IRE1, hits give low values 0.996 | locus YHR142W, strain chs7, hits give low values 1.02 | locus YJL092W, strain hpr5, hits give low values 1.02 | locus YJL095W, strain BCK1 (second series), hits give low values 1.02 | locus YJL095W, strain BCK1, hits give low values 0.983 | locus YJL115W, strain asf1, hits give low values 1.03 | locus YJL129C, strain trk1, hits give low values 1.01 | locus YJL154C, strain vps35, hits give low values 1.01 | locus YJL164C, strain tpk1, hits give low values 1.01 | locus YJL166W, strain qcr8, hits give low values 1.02 | locus YJL187C, strain SWE1, hits give low values 1.02 | locus YJR066W, strain TOR1, hits give low values 0.962 | locus YKL160W, strain elf1, hits give low values 1 | locus YKR026C, strain gcn3, hits give low values 1.03 | locus YKR091W, strain srl3, hits give low values 1.02 | locus YLL001W, strain dnm1, hits give low values 1.01 | locus YLL026W, hits give low values 1.02 | locus YLL041C, strain sdh2, hits give low values 1.02 | locus YLR027C, strain aat2, hits give low values 1.03 | locus YLR113W, strain HOG1, hits give low values 1.04 | locus YLR221C, strain rsa3, hits give low values 1.01 | locus YLR258W, strain gsy2, hits give low values 1.04 | locus YLR262C, strain YPT6 (second series), hits give low values 1.02 | locus YLR320W, strain mms22, hits give low values 1.03 | locus YLR342W, strain FKS1, hits give low values 1.03 | locus YLR357W, strain rsc2, hits give low values 0.968 | locus YLR370C, strain arc18, hits give low values 1.03 | locus YLR384C, strain iki3, hits give low values 1.03 | locus YML120C, strain ndi1, hits give low values 1 | locus YMR058W, strain fet3, hits give low values 1.02 | locus YMR125W, strain sto1, hits give low values 1.02 | locus YMR129W, hits give low values 1.02 | locus YMR205C, strain PFK2, hits give low values 1.02 | locus YMR231W, strain pep5, hits give low values 1.02 | locus YNL071W, strain lat1, hits give low values 1.03 | locus YNL183C, strain NPR1, hits give low values 0.91 | locus YNL209W, strain ssb2, hits give low values 1.02 | locus YNL248C, strain rpa49, hits give low values 0.989 | locus YNL322C, strain KRE1 (second series), hits give low values 1.02 | locus YNR049C, strain mso1, hits give low values 1.02 | locus YOR001W, strain rrp6, hits give low values 1.01 | locus YOR070C, strain gyp1, hits give low values 1.02 | locus YOR080W, strain dia2, hits give low values 1.01 | locus YOR083W, strain WHI5, hits give low values 1 | locus YOR106W, strain vam3, hits give low values 1.03 | locus YOR231W, strain MKK1, hits give low values 0.992 | locus YOR265W, strain rbl2, hits give low values 1.02 | locus YOR270C, strain vph1, hits give low values 1.11 | locus YOR290C, strain snf2, hits give low values 1.01 | locus YPL051W, strain arl3, hits give low values 1.01 | locus YPL078C, strain atp4, hits give low values 1.01 | locus YPL106C, strain sse1, hits give low values 1.02 | locus YPL240C, strain hsp82, hits give low values 1.03 | locus YPL256C, strain CLN2, hits give low values 0.99

Reference: PubChem BioAssay AID1159580 (chemical genetic matrix, 2015)
